As a reminder, the inhibition is the relative decrease from the control value, in per cent.

Drawing on ChEMBL document CHEMBL1961873, “Compounds: GSK PKIS; Assays: Nanosyn kinase panel” (2012), this text covers inhibition for seven compounds.

The target of test [1] is Glycogen synthase kinase-3 beta (Homo sapiens) (UniProt P49841). The following applies: at 1 µM.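 Also: reported values are mean percent inhibition of GSK3B.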
Test [2] deals with Homeodomain-interacting protein kinase 1 (Homo sapiens) (UniProt Q86Z02). The conditions noted are these: at 0.1 µM.
For test [3] the target is unchanged. The following applies: at 1 µM.
Test [4] deals with T1, Homeodomain-interacting protein kinase 4 (Homo sapiens) (UniProt Q8NE63).
T1 sequence (whole entry): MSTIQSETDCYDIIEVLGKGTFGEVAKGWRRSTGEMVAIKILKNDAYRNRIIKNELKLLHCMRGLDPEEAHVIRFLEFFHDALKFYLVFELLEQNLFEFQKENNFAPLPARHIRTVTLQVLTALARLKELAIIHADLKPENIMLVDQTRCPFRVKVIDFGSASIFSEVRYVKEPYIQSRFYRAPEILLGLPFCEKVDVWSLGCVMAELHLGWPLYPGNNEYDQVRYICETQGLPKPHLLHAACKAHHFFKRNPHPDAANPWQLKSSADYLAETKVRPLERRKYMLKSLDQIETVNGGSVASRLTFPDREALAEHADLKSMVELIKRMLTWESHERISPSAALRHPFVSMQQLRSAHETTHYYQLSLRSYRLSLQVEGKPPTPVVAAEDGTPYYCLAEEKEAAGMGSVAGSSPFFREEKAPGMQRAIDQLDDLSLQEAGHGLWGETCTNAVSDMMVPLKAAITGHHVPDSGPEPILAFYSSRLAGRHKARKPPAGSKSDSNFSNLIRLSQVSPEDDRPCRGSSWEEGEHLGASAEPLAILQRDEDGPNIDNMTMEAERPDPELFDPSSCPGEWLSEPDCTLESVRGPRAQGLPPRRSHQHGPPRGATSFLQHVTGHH
The conditions noted are these: at 0.1 µM.

The target of test [5] is T1, Homeodomain-interacting protein kinase 4 (Homo sapiens). The conditions noted are these: at 1 µM.
For test [6], the target named is Mitogen-activated protein kinase 9 (Homo sapiens) (UniProt P45984). The conditions noted are these: at 0.1 µM.
Test [7] shares this target. The conditions noted are these: at 1 µM.
The target of test [8] is Mitogen-activated protein kinase 1 (Homo sapiens) (UniProt P28482). The conditions noted are these: at 0.1 µM.
Test [9] shares this target. The conditions noted are these: at 1 µM.
The target in test [10] is Mitogen-activated protein kinase 3 (Homo sapiens) (UniProt P27361). The following applies: at 0.1 µM.
Test [11] shares this target. The conditions noted are these: at 1 µM.
For test [12], the target named is SRSF protein kinase 3 (Homo sapiens) (UniProt Q9UPE1). The conditions noted are these: at 0.1 µM.
For test [13] the target is unchanged. The conditions noted are these: at 1 µM.
The target in test [14] is Mitogen-activated protein kinase 14 (Homo sapiens) (UniProt Q16539). The conditions noted are these: at 0.1 µM.
Test [15] has the same target. The conditions noted are these: at 1 µM.
The target of test [16] is Mitogen-activated protein kinase 11 (Homo sapiens) (UniProt Q15759). The following applies: at 0.1 µM.
Test [17] shares this target. The conditions noted are these: at 1 µM.
Test [18] deals with T2, Mitogen-activated protein kinase 13 (Homo sapiens) (UniProt O15264).
T2 sequence (whole entry): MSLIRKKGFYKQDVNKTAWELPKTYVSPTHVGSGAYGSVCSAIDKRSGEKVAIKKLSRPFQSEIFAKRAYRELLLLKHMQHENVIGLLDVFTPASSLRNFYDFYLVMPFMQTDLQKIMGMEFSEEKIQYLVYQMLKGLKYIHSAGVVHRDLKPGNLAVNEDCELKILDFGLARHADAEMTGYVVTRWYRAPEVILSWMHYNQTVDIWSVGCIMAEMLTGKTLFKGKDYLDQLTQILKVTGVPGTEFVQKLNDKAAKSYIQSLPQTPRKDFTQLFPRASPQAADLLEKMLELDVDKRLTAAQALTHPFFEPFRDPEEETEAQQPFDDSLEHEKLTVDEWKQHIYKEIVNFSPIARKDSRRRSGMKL
The conditions noted are these: at 0.1 µM.

For test [19], the target named is T2, Mitogen-activated protein kinase 13 (Homo sapiens). The conditions noted are these: at 1 µM.
The target of test [20] is T3, Mitogen-activated protein kinase 12 (Homo sapiens) (UniProt P53778).
T3 sequence (whole entry): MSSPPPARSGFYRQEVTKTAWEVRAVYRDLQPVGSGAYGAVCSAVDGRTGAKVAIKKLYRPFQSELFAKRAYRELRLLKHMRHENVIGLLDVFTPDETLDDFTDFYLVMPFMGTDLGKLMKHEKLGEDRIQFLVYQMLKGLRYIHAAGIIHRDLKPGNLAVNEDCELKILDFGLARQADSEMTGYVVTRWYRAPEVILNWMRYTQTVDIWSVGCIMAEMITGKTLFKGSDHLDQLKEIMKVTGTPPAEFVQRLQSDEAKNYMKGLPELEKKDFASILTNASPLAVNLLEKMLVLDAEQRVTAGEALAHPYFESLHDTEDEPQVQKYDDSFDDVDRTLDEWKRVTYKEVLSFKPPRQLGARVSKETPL
The conditions noted are these: at 0.1 µM.

Sequence of Mitogen-activated protein kinase 9 (Homo sapiens) (P45984 whole entry, looked up): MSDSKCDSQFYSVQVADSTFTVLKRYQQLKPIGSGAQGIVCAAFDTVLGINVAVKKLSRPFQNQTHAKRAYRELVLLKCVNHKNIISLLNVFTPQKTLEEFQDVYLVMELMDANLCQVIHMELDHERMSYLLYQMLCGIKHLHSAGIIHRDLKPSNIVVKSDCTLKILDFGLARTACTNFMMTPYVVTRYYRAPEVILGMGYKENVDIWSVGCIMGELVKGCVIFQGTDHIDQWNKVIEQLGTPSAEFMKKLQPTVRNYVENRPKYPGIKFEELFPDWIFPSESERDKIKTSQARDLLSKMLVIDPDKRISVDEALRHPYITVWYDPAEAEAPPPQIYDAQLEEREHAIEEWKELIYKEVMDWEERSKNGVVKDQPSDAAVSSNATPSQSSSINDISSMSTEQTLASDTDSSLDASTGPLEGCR
Sequence of Mitogen-activated protein kinase 1 (Homo sapiens) (P28482 whole entry): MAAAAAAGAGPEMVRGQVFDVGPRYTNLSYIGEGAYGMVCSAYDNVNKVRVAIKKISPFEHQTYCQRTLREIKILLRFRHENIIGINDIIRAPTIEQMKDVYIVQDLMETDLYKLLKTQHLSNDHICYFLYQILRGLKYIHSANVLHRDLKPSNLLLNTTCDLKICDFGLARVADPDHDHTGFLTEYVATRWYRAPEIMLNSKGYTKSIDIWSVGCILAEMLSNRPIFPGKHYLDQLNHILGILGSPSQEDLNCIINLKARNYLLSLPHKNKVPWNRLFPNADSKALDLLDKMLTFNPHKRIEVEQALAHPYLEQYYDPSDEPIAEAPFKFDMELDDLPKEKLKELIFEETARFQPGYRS
Sequence of Mitogen-activated protein kinase 11 (Homo sapiens) (Q15759 whole entry): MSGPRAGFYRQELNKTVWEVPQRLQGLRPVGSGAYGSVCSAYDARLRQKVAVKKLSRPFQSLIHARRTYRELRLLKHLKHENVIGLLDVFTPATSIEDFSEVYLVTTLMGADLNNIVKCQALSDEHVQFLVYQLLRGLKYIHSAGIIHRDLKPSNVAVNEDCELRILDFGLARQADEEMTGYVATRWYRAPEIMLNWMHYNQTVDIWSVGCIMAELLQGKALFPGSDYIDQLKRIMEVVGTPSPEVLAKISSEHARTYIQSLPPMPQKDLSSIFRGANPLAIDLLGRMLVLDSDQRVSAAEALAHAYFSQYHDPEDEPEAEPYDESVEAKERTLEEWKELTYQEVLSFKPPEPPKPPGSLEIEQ
Sequence of SRSF protein kinase 3 (Homo sapiens) (Q9UPE1 whole entry): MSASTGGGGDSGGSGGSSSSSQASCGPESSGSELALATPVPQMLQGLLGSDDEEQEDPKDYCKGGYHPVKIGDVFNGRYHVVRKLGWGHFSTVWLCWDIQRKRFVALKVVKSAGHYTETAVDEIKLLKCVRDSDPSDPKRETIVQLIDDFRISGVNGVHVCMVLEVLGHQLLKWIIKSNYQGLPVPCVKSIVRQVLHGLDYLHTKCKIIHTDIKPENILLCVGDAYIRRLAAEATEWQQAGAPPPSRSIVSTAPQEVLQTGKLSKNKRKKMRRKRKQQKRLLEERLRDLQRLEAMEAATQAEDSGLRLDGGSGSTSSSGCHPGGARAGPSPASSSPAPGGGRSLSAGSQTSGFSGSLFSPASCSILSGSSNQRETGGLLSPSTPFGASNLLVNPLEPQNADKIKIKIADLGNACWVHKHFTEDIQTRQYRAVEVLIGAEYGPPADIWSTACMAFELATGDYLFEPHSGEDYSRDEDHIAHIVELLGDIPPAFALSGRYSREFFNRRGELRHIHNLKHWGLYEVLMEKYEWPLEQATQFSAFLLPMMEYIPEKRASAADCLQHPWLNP
Sequence of Homeodomain-interacting protein kinase 1 (Homo sapiens) (Q86Z02 whole entry, looked up): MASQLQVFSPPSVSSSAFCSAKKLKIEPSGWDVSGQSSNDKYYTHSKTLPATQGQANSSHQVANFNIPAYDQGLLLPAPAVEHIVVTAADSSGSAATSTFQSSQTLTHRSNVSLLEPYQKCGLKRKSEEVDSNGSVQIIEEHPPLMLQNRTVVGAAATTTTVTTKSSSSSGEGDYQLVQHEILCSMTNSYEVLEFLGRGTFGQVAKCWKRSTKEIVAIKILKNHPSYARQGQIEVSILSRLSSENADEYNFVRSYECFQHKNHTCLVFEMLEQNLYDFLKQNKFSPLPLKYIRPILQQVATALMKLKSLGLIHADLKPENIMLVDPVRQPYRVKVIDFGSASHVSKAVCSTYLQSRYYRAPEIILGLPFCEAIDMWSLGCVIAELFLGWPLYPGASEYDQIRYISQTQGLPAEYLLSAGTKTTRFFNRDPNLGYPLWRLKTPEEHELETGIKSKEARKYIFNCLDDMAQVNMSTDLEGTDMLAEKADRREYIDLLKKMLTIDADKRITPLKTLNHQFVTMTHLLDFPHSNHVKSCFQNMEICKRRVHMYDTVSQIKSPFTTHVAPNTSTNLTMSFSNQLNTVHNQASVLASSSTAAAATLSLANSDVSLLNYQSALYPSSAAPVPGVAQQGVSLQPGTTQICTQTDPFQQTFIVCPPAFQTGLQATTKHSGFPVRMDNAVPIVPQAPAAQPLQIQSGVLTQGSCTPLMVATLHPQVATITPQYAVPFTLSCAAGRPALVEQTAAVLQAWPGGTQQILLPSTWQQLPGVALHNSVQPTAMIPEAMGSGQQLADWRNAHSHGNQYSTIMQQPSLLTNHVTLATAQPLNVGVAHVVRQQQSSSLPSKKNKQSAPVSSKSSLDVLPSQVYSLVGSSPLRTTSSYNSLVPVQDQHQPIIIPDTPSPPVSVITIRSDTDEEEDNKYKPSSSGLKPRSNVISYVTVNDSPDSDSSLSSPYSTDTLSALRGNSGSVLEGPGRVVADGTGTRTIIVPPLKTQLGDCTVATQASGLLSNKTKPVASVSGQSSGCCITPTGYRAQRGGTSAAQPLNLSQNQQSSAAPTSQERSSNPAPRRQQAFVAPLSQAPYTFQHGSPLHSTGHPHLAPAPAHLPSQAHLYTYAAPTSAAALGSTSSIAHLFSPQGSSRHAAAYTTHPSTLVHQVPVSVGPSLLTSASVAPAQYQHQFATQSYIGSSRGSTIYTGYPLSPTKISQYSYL
Sequence of Glycogen synthase kinase-3 beta (Homo sapiens) (P49841 whole entry, looked up): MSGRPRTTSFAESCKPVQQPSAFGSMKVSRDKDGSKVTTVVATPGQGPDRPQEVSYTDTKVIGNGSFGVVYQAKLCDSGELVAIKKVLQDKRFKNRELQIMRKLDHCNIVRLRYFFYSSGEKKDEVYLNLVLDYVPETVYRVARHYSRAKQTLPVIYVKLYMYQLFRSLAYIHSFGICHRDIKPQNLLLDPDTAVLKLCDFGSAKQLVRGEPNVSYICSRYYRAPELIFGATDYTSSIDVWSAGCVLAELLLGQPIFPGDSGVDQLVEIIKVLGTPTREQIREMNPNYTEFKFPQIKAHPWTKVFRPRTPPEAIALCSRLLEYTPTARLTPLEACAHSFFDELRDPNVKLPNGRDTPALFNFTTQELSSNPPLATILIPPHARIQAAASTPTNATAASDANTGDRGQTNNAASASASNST
Sequence of Mitogen-activated protein kinase 14 (Homo sapiens) (Q16539 whole entry): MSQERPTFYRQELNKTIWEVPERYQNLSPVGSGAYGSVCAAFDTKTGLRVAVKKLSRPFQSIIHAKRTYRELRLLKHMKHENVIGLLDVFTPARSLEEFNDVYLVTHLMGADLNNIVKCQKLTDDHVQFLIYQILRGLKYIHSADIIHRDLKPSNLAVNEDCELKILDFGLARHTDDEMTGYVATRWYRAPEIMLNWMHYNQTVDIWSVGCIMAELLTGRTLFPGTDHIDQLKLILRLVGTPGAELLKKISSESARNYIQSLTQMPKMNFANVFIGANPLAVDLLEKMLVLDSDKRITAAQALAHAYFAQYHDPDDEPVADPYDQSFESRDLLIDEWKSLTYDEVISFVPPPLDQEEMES
Sequence of Mitogen-activated protein kinase 3 (Homo sapiens) (P27361 whole entry): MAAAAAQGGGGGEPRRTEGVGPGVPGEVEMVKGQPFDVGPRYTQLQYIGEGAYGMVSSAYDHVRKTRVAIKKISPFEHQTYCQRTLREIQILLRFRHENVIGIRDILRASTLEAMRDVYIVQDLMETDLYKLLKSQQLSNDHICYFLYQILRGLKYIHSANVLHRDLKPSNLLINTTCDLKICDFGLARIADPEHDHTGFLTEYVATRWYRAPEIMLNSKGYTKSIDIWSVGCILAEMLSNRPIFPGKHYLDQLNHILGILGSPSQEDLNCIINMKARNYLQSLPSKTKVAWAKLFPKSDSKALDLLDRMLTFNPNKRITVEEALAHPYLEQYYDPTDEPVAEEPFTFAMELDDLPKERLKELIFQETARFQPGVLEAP

Turning to `COc1ccc(-c2nn3ncccc3c2-c2ccnc(Nc3ccc(Cl)c(C(F)(F)F)c3)n2)cc1`, the inhibition was 4.05% in [1]; -0.18% in [2]; -0.9% in test [3]; 1.05% in test [4]; 1.36% in test [5]; 1.72% in [6]. Also, the inhibition in test [7] was 4.38%; in [8] it was 3.47%; in test [9], 3.46%; in test [10], 4.84%; in test [11], 4.01%; in test [12] it was -2.03%. For the same compound, the inhibition was -0.79% in test [13]; 4.58% in test [14]; 36.1% in test [15]; 2.93% in test [16]; 16.8% in [17]; 0.64% in test [18]. Also, the inhibition in test [19] came to 1.01%; in [20], 1.67%.

As for `COc1ccc(-c2coc3ncnc(N)c23)cc1`, the inhibition was 2.62% in test [1]; -1.54% in [2]; 0.23% in test [3]; -1.26% in [4]; 0.51% in [5]; 4.38% in test [6]. In addition, the inhibition was 5.45% in test [7]; 4.53% in test [8]; 6.4% in test [9]; 5.16% in test [10]; 2.51% in [11]; -0.31% in test [12]. In addition, the inhibition was -3.44% in [13]; 4.37% in test [14]; 13.4% in [15]; 4.69% in [16]; 7.25% in [17]; 1.38% in test [18]. Also, the inhibition amounted to 5.26% in test [19] and 1.11% in [20].

`Nc1ncnc2occ(-c3ccc(NC(=O)Nc4cc(C(F)(F)F)cc(C(F)(F)F)c4)cc3)c12`: the inhibition in test [1] was 7.52%; in [2], 0.45%; in test [3] it was 11.7%; in [4], 14.4%; in [5], 63.3%; in test [6], 2.13%. The inhibition was determined as 6.77% in [7]; 2.73% in [8]; 1.95% in test [9]; 0.6% in test [10]; 2.23% in test [11]; 1.52% in [12]. The inhibition in test [13] is -0.42%; in test [14] it was 2.48%; in test [15], 11%; in test [16] it was 0.21%; in test [17], 8.68%; in [18], -0.42%. The inhibition in [19] was 14.5%; in test [20], -0.95%.

For `Cc1nnc(-c2ccc(C)c(-c3ccc(C(=O)Nc4cccc(C#N)c4)cc3)c2)o1`, the inhibition in test [1] is 3.29%; in test [2] it was -1.32%; in test [3], -2.46%; in test [4], 0.46%; in [5], 0.28%; in test [6], 4%. Further, the inhibition in test [7] was 2.96%; in test [8], 0.61%; in test [9], 2.56%; in [10] it was 3.17%; in [11], 5.78%; in test [12], -2.92%. The inhibition was -1.26% in test [13]; 5.2% in test [16]; 22.9% in test [17]; 3.5% in [18]; 1.58% in test [19]; -0.3% in test [20].

On to `CCN1CCC(CC(=O)Nc2n[nH]c3nc(-c4cccs4)c(Br)cc23)CC1`, for which the inhibition in [1] is 68.7%; in test [2], 3.88%; in [3] it was 6.48%; in test [4], 2.06%; in test [5] it was 8.88%; in test [6], -5.62%. Also, the inhibition was -3.11% in test [7]; -4.72% in [8]; -6.9% in test [9]; -1.1% in test [10]; 0.02% in test [11]; -0.78% in [12]. The inhibition was 2.42% in [13]; -3.19% in test [14]; 0.26% in [15]; -1.99% in test [16]; 3.07% in [17]; -0.36% in test [18]. For the same compound, the figures for the inhibition in [19] and in test [20] were -1.98% and -1.67%, respectively.

With `NCc1ccc(-c2nc(-c3ccc(Cl)c(O)c3)c(-c3ccncc3)[nH]2)cc1`, the inhibition in [1] is 65.4%; in [2], 0.11%; in [3], 5.53%; in test [4], 0.99%; in [5], 8.45%; in test [6], 4.51%. Besides, the inhibition in test [7] was 15.8%; in test [8], -0.32%; in test [9], 0.67%; in test [10] it was 0.94%; in test [11] it was 0.95%; in test [12] it was -2.12%. Also, the inhibition in test [13] was -2.01%; in [14] it was 41%; in test [15], 77.1%; in [16], 13.6%; in test [17] it was 54%; in test [18] it was -0.52%. In addition, the figures for the inhibition in test [19] and in test [20] were 1.79% and -0.97%, respectively.

With `CCc1cccc(NC(=O)Nc2ccc(Oc3ccc4nc(NC(=O)OC)[nH]c4c3)cc2)c1`, the inhibition was determined as 6.49% in [1]; 1.47% in test [2]; 4.9% in test [3]; 7.33% in test [4]; 13.9% in [5]; 2.67% in [6]. Moreover, the inhibition in [7] was found to be 1.01%; in test [8], 2.12%; in test [9], 0.03%; in test [10], 2.25%; in test [11] it was 2.79%; in [12], 1.41%. In addition, the inhibition in test [13] came to 2.28%; in test [14], 2.41%; in test [15], 3.05%; in test [16], 1.54%; in test [17], 6.14%; in test [18], 0.54%. Besides, the inhibition was 0.33% in test [19] and -0.64% in test [20].
